In the library only some 11% were active in any assay of this set; here they are far more common.
AmpC inh no detg = AmpC beta-lactamase inhibition without detergent; AmpC nitrocefin hydrolysis, absorbance 480 nm, 0.0001% Triton; Potency, µM (highest dose often 57.1 µM), without a hit: at the top dose activity change, negative = inhibition, most hits filed as inhibitors; 0.52% of 330,000 active; AID 485341;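 further: plate controls were no compound for no effect and no enzyme for full effect; nearly all actives have a fitted effect of over 20% in size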
Target sequence (P00811 whole entry, looked up): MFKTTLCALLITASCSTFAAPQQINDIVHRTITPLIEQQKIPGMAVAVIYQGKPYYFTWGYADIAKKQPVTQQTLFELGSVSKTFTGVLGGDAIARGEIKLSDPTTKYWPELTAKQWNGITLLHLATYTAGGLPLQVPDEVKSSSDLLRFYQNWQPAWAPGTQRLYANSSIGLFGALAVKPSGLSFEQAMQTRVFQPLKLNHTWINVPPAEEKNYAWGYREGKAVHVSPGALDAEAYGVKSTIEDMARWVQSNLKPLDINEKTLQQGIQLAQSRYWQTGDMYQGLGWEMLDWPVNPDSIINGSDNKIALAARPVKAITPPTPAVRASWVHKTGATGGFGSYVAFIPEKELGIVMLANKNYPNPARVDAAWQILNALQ
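20 mM phosphate pH 7.0 + 0.01% (detergent screen) or 0.0001% Triton X-100; 5.3 nM AmpC reagent; cpd preinc 15 min RT; nitrocefin (800 uM stock) to start; A480 q20 s × 4 min; Activity was normalised to no-enzyme and no-compound control wells.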
AmpC detergent = blocks E. coli AmpC beta-lactamase in detergent assay; P00811; AmpC hydrolysis of nitrocefin, absorbance 480 nm, 0.01% Triton; Potency, µM (top dose mostly 114 µM), inactives show at the highest dose activity change, negative = inhibition, most hits filed as inhibitors; 0.041% of 370,000 active;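 further: 0% = no-compound wells and -100% = no-enzyme wells; nearly all actives have a fitted effect of over 25% in size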
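20 mM phosphate pH 7.0 + 0.01% (detergent screen) or 0.0001% Triton X-100; 5.3 nM AmpC reagent; cpd preinc 15 min RT; nitrocefin (800 uM stock) to start; A480 q20 s × 4 min; Activity was normalised to no-enzyme and no-compound control wells.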
Pf growth 48h = P. falciparum growth inhibition at 48 hours (one generation). AID 504832. P. falciparum luciferase growth in erythrocytes, 48 h. 5.9% of 310,000 active. Potency, µM (series often up to 28.7 µM), without a hit: at the top dose activity change, negative = inhibition, actives largely listed as inhibitors
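A one-generation exposure of luciferase-tagged malaria parasites in RPMI 1640/Albumax erythrocyte culture, 37 C and 5% CO2. Inhibition is inferred from decreased luminescence after adding detection reagent.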
AMA1 RON2 block = AMA1-RON2 (P. falciparum) interaction inhibition. AlphaScreen AMA1-biotinylated RON2 peptide binding. Potency, µM (highest dose often 58.2 µM), for the others: at the top dose activity change, negative = inhibition, most hits filed as inhibitors. 0.2% of 360,000 active;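 further: 0% = vehicle wells and -100% = peptide control; nearly all actives have a fitted effect of over 45% in size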
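AMA1 (3D7) with his tag at 25 nM final met compounds first, then biotinylated RON2 peptide at 25 nM; detection used donor plus acceptor beads, 10 µg/mL apiece, read by AlphaScreen after 30 min at room temperature.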
HCV inhibitor = HCV inhibition; Huh7.5.1 HCVcc-Cre infection, luciferase reporter, 44 h; Potency, µM (titrated, usually from 41.8 µM), for the others: at the highest dose activity change, negative = inhibition, actives largely listed as inhibitors; 3.4% of 340,000 active
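Seed cells (1,000/well) for 4 h; treat with compound and infect with HCVcc-Cre, moi about 0.5. Incubate 44 h, then detect luciferase activity.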
Pf growth 96h = P. falciparum growth inhibition at 96 hours; Potency, µM (titrated, usually from 28.7 µM), inactives show at the top dose activity change, negative = inhibition, usual class: inhibitors; 6.9% of 320,000 active; P. falciparum luciferase reporter growth, 96 h
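Luminescence readout: decreased luciferase signal marks inhibited growth of reporter-expressing P. falciparum in infected red cells (2% hematocrit, 0.05% parasitemia final), exposed to compound two generations (96 h, 37 C, 5% CO2).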
The depositor's hits bear a star; ? = inconclusive; . = not tested or not shown; [ ] = another dose, or the depositor's remark. The call rests on the fitted dose curve; in most records, active means well fitted curve in the direction sought with a large enough effect; inconclusive means small, poorly fitted or top-dose-only effect, or another doubt; inactive means no such curve, though single readings can be large; an effect the other way counts as inactive or inconclusive. Unless noted, on the % scale 0 is the no-effect control and ±100 the full control effect; potency means the concentration at half of the fitted maximal effect.

SMILES	AmpC inh no detg	AmpC detergent	Pf growth 48h	AMA1 RON2 block	HCV inhibitor	Pf growth 96h
Cc1nc2c([nH]1)c(=O)n(C)c(=O)n2Cc1ccco1	.	.	4%	.	.	5.4µM*
CC(C)CCNC(=O)Nc1ccc2c(c1)N(C)C(=O)c1ccccc1S2	.	8%	.	.	.	.
COc1ccccc1Cc1nc2ccccc2nc1SCC(=O)Nc1c(C)cccc1C	.	-7%	.	.	.	.
COCCn1c(CN2CCN(c3ccccc3)CC2)nc2c1c(=O)n(C)c(=O)n2C	.	.	.	26%	?	.
Brc1ccc(CSc2ncn[nH]2)cc1	-19%	-17%	.	-12%	3%	-7%
COc1ccccc1NC(=O)Cn1ncc2c1-c1ccccc1OC2	6.3µM*	-14%	-12%	0%	9%	?
N#C/C(=C/c1cn(-c2ccccc2)nc1-c1cccc(S(=O)(=O)N2CCCC2)c1)C(=O)NCc1ccco1	-46%	-10%	10µM*	-9%	?	10µM*
COc1ccccc1Nc1nc(-c2c(C)nc3ncccn23)cs1	52%	2%	?	-8%	11µM*	6%
CCOc1ccc2oc(=O)cc(CN3CCN(C(=O)c4cccc(F)c4)CC3)c2c1	.	-3%	.	.	.	.
CCO[C@H]1OC(C(=O)NCc2nc3ccccc3[nH]2)=C[C@@H](C)[C@@H]1CCCO	2%	4%	49%	23%	?	47%
CCC(C)(C)n1nnnc1C(c1cc2cc3c(cc2[nH]c1=O)OCO3)N1CCCCC1 (centres undefined)	-24%	1%	?	-21%	3%	0%
CCc1cc(C(=O)NCc2ccccc2)no1	.	-3%	.	.	.	.
COc1cccc(C(=O)NCC(c2ccc3c(c2)OCO3)N2CCN(C)CC2)c1 (centres undefined)	.	6%	.	.	.	.
CCOC(=O)c1cnc2c(c(C)nn2CC)c1NCCN1CCOCC1	57%	-7%	-25%	36%	?	12µM*
CC(C)Cn1c(N)c(C(=O)COC(=O)c2ccccc2C(=O)c2ccccc2)c(=O)n(C)c1=O	39%	.	.	-1%	10µM*	.
Cc1cccc(/C=C/c2nc3ccccc3c(=O)n2Cc2ccccc2)c1	-18%	-3%	22%	-2%	?	0%
Cc1ccc(S(=O)(=O)NCCc2nnc3ccc(SCc4cccc(F)c4)nn23)cc1	.	11%	.	.	.	.
COC(=O)c1c(-c2ccc(SC)cc2)sc2ccccc12	-13%	-2%	?	53%	3%	5.9µM*
CNc1c([N+](=O)[O-])cnn1-c1ccccc1F	-18%	2%	51%	9%	-3%	21%
O=C(NCc1ccccn1)c1ccc(OC2CCN(Cc3ccccc3O)CC2)cc1	-1%	?	?	13%	.	?
O=C(CSc1nc2c([nH]c3ccccc32)c(=O)n1-c1cccc(Cl)c1)N1CCCC1	.	0%	.	.	.	.
COC(=O)c1ccc(C2Nc3cccc4cccc(c34)N2)cc1	-58%	-6%	?	-22%	-15%	23%
O=C1C2C3C=CC(C3)C2C(=O)N1CCN1CCN(S(=O)(=O)c2ccc3ccccc3c2)CC1 (centres undefined)	82%	-9%	-18%	-18%	?	15%
O=c1[nH]c(Cc2ccccc2Cl)nc2ccccc12	-17%	-8%	11%	17%	1%	9.3µM*
O=C(CCc1nc2ccccc2c(=O)[nH]1)N1CCN(c2ccccc2Cl)CC1	11%	.	.	-7%	11µM*	.
SMILES	AmpC inh no detg	AmpC detergent	Pf growth 48h	AMA1 RON2 block	HCV inhibitor	Pf growth 96h
O=c1c2ccccc2nc(/C=C/c2cccnc2)n1Cc1ccccc1	26%	-6%	?	32µM*	8%	13%
COc1ccc2nc(C)cc(N3CCC(C(N)=O)CC3)c2c1	-7%	1%	19%	-18%	7%	-11%
CCOC(=O)C1CCN(S(=O)(=O)c2c(Cl)ccc3nonc23)CC1	0%	16%	-23%	.	.	2.3µM*
O=C(CNC(=O)OCc1ccccc1)Nc1ccc(Br)cc1C(=O)c1ccccc1Cl	-21%	-6%	?	14%	8.9µM*	?
CC(=O)Nc1ccc(C2=NNC(=Nc3ccc(S(=O)(=O)N4CCOCC4)cc3)SC2)cc1	22%	7%	?	-23%	?	12µM*
Cc1ccc(CNC(=O)C2CCCN(S(=O)(=O)c3c(C)noc3/C=C/N(C)C)C2)cc1 (centres undefined)	-2%	1%	13µM*	-6%	-5%	?
c1nc(NCCN2CCOCC2)c2sc3nc(N4CCOCC4)c4c(c3c2n1)CCC4	154%	?	7.4µM*	13%	1%	.
O=C(NCC1CCN(Cc2ccc(Cl)cc2)CC1)C1CCCN(c2ncnc3c2nc2n3CCCCC2)C1 (centres undefined)	203%	1%	12µM*	52%	?	3%
CN(C)CC/C=C1/c2ccccc2Sc2ccc(Cl)cc21	70%	?	10µM*	-12%	14µM*	?
O=C(CCS(=O)(=O)c1cc(Br)cc2c1N(C(=O)C1CC1)CC2)NCc1ccco1	-18%	9%	8.3µM*	0%	?	10%
O=C(/C=C/c1cccc([N+](=O)[O-])c1)Nc1cccc(NC(=O)c2ccco2)c1	3.2µM*	?	-8%	-29%	?	20%
CCOc1ccc(C(=O)NCCc2sc(-c3ccc(F)cc3)nc2C)cc1	.	19%	.	.	.	.
Cc1n[nH]c(=S)n1-c1ccccc1	2%	-3%	?	1%	13%	?
CCC1CCCCN1CCCNC(=O)c1ccc2c(c1)N(Cc1ccc(Cl)cc1)C(=O)c1ccccc1S2(=O)=O (centres undefined)	.	14%	.	.	.	.
CC/C=C/C(=O)N1CC2(CC(c3cccc(NC(=O)COc4ccc(Cl)cc4)c3)=NO2)C[C@H]1C(N)=O (some centres undefined)	203%	-7%	10µM*	-1%	-28%	4.7µM*
CCOC(=O)C1CCCN(C(=O)c2ccc(OC)cc2OC)CC1 (centres undefined)	.	.	.	13%	.	.
O=C(NCC1CCN(Cc2cccc(Cl)c2)CC1)C1CCCN(c2ncnc3c2nc2n3CCCCC2)C1 (centres undefined)	154%	?	?	-17%	?	-19%
COc1ccc(NC(=O)c2oc3ccccc3c2NC(=O)Cc2ccc(F)cc2)c(OC)c1	.	7%	.	.	.	.
Cc1cnc2c(c1SCC(=O)NCc1ccccc1Cl)c(=O)n(C)c(=O)n2C	.	2%	.	.	.	.
C[N+]1=C(/C=C/Nc2ccccc2Cl)C(C)(C)c2ccccc21	-22%	-5%	12µM*	-32%	?	?

Assay outcomes from PubChem BioAssay.
